Reference: the supplement of paper PMC11555231

Target: PADI4, Q9UM07
Assay: log2 enrichment score relative to parent PADI4_3 peptide (binding to PADI4); higher = tighter binding than parent
Settings: CaCl2: 10 mM
Protocol: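 Deep mutational scan of the cyclic peptide PADI4_3 (ClAc-D-Tyr1 initiator, thioether-cyclised to Cys12, C-terminal Gly plus HA tag, mRNA-displayed). Positions 2-11 were each randomised by NNK codons; Met was reprogrammed as N-methyl-alanine (MeA). One round of equilibrium panning against bead-immobilised human PADI4 (100 nM, 10 mM CaCl2, RT). Log2 enrichment (bound/input frequency) relative to the parent sequence (0 = parent), mean of three independent selections.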

Sequence of PADI4, Q9UM07 (Q9UM07 whole entry): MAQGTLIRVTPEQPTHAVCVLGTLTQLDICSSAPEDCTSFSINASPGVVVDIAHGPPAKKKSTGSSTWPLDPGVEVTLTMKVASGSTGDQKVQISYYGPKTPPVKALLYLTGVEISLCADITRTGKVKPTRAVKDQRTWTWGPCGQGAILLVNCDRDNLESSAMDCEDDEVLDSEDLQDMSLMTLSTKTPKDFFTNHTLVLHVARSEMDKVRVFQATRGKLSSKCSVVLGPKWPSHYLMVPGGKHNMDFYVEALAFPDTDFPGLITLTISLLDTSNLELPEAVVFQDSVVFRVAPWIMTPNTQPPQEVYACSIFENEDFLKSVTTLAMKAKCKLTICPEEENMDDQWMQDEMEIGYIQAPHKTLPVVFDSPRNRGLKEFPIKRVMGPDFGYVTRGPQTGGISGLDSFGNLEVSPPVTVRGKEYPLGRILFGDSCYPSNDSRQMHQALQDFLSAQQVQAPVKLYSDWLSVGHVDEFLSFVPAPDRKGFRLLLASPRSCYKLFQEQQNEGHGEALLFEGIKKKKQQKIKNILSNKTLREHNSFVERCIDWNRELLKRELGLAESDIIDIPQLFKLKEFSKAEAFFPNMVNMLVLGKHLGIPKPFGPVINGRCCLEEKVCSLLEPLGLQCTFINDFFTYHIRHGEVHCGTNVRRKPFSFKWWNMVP

Binder | log2 enrichment score
YRDHHYAHPKYCG [PADI4_3_R7A R7A] | 0.206
YRDHPYRHPKYCG [PADI4_3_H5P H5P] | -3.95
YRAHHYRHPKYCG [PADI4_3_D3A D3A] | -2.97
YRDHHYPHPKYCG [PADI4_3_R7P R7P] | -4.46
YRDHHYRHVKYCG [PADI4_3_P9V P9V] | -1.8
YRDIHYRHPKYCG [PADI4_3_H4I H4I] | -2.05
YRVHHYRHPKYCG [PADI4_3_D3V D3V] | -3.7
YRDHHYRIPKYCG [PADI4_3_H8I H8I] | -3.37
YRDHHYRAPKYCG [PADI4_3_H8A H8A] | -3.62
YRDHHYRHPFYCG [PADI4_3_K10F K10F] | -0.468
YRDHHYRHIKYCG [PADI4_3_P9I P9I] | -1.78
YVDHHYRHPKYCG [PADI4_3_R2V R2V] | -1.2
YRDVHYRHPKYCG [PADI4_3_H4V H4V] | -2.6
YRDHHYIHPKYCG [PADI4_3_R7I R7I] | -1.67
YRDHHYRHPIYCG [PADI4_3_K10I K10I] | 2.81
YRDHHYLHPKYCG [PADI4_3_R7L R7L] | -2.09
YRDHHYRFPKYCG [PADI4_3_H8F H8F] | -3.69
YRDHHLRHPKYCG [PADI4_3_Y6L Y6L] | -1.7
YRDHHYRHPKFCG [PADI4_3_Y11F Y11F] | -2.66
YFDHHYRHPKYCG [PADI4_3_R2F R2F] | -2.57

Binder | log2 enrichment score
YRDAHYRHPKYCG [PADI4_3_H4A H4A] | -1.88
YRDHVYRHPKYCG [PADI4_3_H5V H5V] | -3
YRDHHYRHPLYCG [PADI4_3_K10L K10L] | 0.693
YRDHHVRHPKYCG [PADI4_3_Y6V Y6V] | -2.3
YRPHHYRHPKYCG [PADI4_3_D3P D3P] | -2.96
YRDHHYRHFKYCG [PADI4_3_P9F P9F] | -2.05
YRDHHYRHPAYCG [PADI4_3_K10A K10A] | -1.7
YRDHHYRHPKLCG [PADI4_3_Y11L Y11L] | -3.94
YRDHHYRHPKVCG [PADI4_3_Y11V Y11V] | -4.2
YIDHHYRHPKYCG [PADI4_3_R2I R2I] | -1.38
YRDHHYRLPKYCG [PADI4_3_H8L H8L] | -3.01
YRDHHIRHPKYCG [PADI4_3_Y6I Y6I] | -2.71
YRDHHYRHPKICG [PADI4_3_Y11I Y11I] | -3.77
YRDHHYRVPKYCG [PADI4_3_H8V H8V] | -3.3
YRDHFYRHPKYCG [PADI4_3_H5F H5F] | -4.31
YRDHHYRHPKACG [PADI4_3_Y11A Y11A] | -4.24
YRIHHYRHPKYCG [PADI4_3_D3I D3I] | -4.17
YRLHHYRHPKYCG [PADI4_3_D3L D3L] | -2.88
YRDHHYRHPKYCG [PADI4_3_P9P P9P] | 0
YADHHYRHPKYCG [PADI4_3_R2A R2A] | -2.77

Binder | log2 enrichment score
YRDHHFRHPKYCG [PADI4_3_Y6F Y6F] | -0.749
YRDHHPRHPKYCG [PADI4_3_Y6P Y6P] | -2.49
YRDHHYRPPKYCG [PADI4_3_H8P H8P] | -4.28
YRDHHARHPKYCG [PADI4_3_Y6A Y6A] | -1.95
YRDHAYRHPKYCG [PADI4_3_H5A H5A] | -2.12
YRDHHYRHLKYCG [PADI4_3_P9L P9L] | -2.12
YRDLHYRHPKYCG [PADI4_3_H4L H4L] | -1.52
YRDHIYRHPKYCG [PADI4_3_H5I H5I] | -3.45
YPDHHYRHPKYCG [PADI4_3_R2P R2P] | -2.67
YRDHHYRHPKPCG [PADI4_3_Y11P Y11P] | -4.34
YRDHHYRHPVYCG [PADI4_3_K10V K10V] | 2.58
YRFHHYRHPKYCG [PADI4_3_D3F D3F] | -4.36
YRDHLYRHPKYCG [PADI4_3_H5L H5L] | -3.61
YRDHHYVHPKYCG [PADI4_3_R7V R7V] | -1.6
YRDHHYFHPKYCG [PADI4_3_R7F R7F] | -0.962
YLDHHYRHPKYCG [PADI4_3_R2L R2L] | -0.745
YRDHHYRHPPYCG [PADI4_3_K10P K10P] | -3.67
YRDPHYRHPKYCG [PADI4_3_H4P H4P] | -2.66
YRDHHYRHAKYCG [PADI4_3_P9A P9A] | -1.66
